In PubChem BioAssay AID504651 (National Center for Advancing Translational Sciences (NCATS), 2011):
Among all 360,000 compounds or so, about 130 (0.036%) were called active. Only a selection was taken, and actives are over-represented in it overall. Unmarked numbers belong to inactive results. No stated cut-off is given here; in the data, active means potentiation above about 30%; inactive means the rest.

molecular target: D(1A) dopamine receptor (Homo sapiens) (UniProt P21728); experiment: Potentiators of Human D1 Dopamine Receptor: qHTS; conditions: HEK293 TREx D1 cells, calcium flux, dopamine EC20 potentiation; at 10 µM; hits give high values; further: 0% is about no effect
Sequence (P21728 whole entry, looked up): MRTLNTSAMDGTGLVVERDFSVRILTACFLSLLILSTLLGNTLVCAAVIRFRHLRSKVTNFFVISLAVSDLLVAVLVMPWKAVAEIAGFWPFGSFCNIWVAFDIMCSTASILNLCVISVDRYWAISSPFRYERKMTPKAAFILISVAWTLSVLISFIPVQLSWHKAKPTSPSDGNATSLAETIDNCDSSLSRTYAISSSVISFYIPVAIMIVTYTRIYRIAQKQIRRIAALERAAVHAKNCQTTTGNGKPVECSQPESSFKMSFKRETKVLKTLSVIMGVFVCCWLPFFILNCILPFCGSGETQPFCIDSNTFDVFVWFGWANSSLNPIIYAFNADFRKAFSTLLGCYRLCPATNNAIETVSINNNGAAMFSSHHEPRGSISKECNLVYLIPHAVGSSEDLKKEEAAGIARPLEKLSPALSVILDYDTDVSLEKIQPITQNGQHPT

Compound	potentiation
COc1ccc(N2CCN(C(=O)c3c(C)oc4nc(C)nc(N5CCCC5)c34)CC2)cc1	-1.55%
COc1ccc(OC)c(NC(=O)CSc2nc3ccccc3nc2N2CCCCC2)c1	-3.85%
CN1C(=O)/C(=C\c2ccc(-c3ccccc3)o2)SC1=S	39.7% (active)
COc1cccc(CNC(=O)c2ccc3c(c2)N(Cc2ccc(C(F)(F)F)cc2)C(=O)c2ccccc2S3)c1OC	-5.65%
CCC(=O)N1CCc2cc(CNS(=O)(=O)c3ccc(Br)s3)ccc21	-0.5%
COc1ccc(-c2nc(Cn3c(=O)cc(C)c4c(C)nn(-c5ccccc5)c43)c(C)o2)c(OC)c1	-4.4%
CC(=O)Nc1cccc(NC(=O)CSc2cn(CC(=O)N3CCCC3)c3ccccc23)c1	-2.85%
Cn1nnnc1Sc1ncnc2scc(-c3ccccc3[N+](=O)[O-])c12	9.9%
Cc1onc(-c2ccc(F)cc2F)c1C(=O)Nc1cccc(C(F)(F)F)c1	0.65%
CCc1cc2c(cc3c(=O)n(CC(=O)N4CCN(c5cc(Cl)ccc5C)CC4)ncn32)s1	-2.7%
O=C(NCc1nnc(C(=O)Nc2ccc(C(F)(F)F)cc2Cl)o1)c1ccccc1	-8.2%
O=C(CCSCc1ccccc1F)N1CCN(c2ccc(Cl)cc2)CC1	-0.6%
Cc1nc(SCC(=O)N2CCN(c3ccccc3)CC2)[nH]c(=O)c1C	5.55%
CC(C)S(=O)(=O)c1oc(-c2ccc(F)cc2)nc1S(=O)(=O)c1ccc(F)cc1	3.35%
CCN1C(=O)c2ccccc2S(=O)c2ccc(C(=O)NCc3ccc(F)cc3)cc21 (configuration not stated)	3%
Cc1ccc(O)c(NC(=O)CCS(=O)(=O)c2nc(-c3ccc4c(c3)OCO4)cc(C(F)(F)F)n2)c1	-1.35%
O=c1n(Cc2cccc(C(F)(F)F)c2)c2ccccc2c2nc(-c3ccccc3)nn12	0.85%
CCCN1CCN(CCCNC(=O)c2ccc3nc(Cc4ccccc4)oc3c2)CC1	-0.6%
CCn1c2ccccc2c2nnc(SCC(=O)O)nc21	-1.3%
COc1cc(CN(CC2CCCO2)C(=O)c2ccccc2F)cc(OC)c1OC (configuration not stated)	5%
O=C(CNC(=O)c1ccc(Cl)c(C(F)(F)F)c1)OC(C(=O)Nc1cc(C(F)(F)F)ccc1Cl)c1ccccc1 (configuration not stated)	1.3%
COc1ccccc1-c1cc(C(F)(F)F)nc(S(=O)(=O)CCCC(=O)Nc2ccc(F)cc2F)n1	-0.1%
CC(NC(=O)c1cc(Sc2ccc(F)cc2F)nc2ccccc12)c1ccccc1 (configuration not stated)	-2.8%
N#Cc1nc(Nc2cccc(Cl)c2)nc(NC2CCCC2)n1	-2.6%
Cc1cc(C)c(NC(=O)CSc2nc3nccnc3c(=O)n2CCc2c[nH]c3ccccc23)c(C)c1	-2.8%
Cc1c(Cl)cccc1NC(=O)c1noc2c1CCCC2	2.2%

Compound	potentiation
CCOc1ccc(C2C(C#N)=C(N)N(N(C)C)C3=C2C(=O)CCC3)cc1 (configuration not stated)	-0.15%
CCOc1ccccc1NC(=O)CSc1ncc(S(=O)(=O)c2ccc(C(C)(C)C)cc2)c(=O)[nH]1	2.25%
O=C(Cn1cc(SCc2cccc(Cl)c2)c2ccccc21)N1CCCCC1	-2.05%
COc1ccc(N2CCN(C(=O)[C@@H](NC(=O)c3cc(OC)cc(OC)c3)C(C)C)CC2)cc1	-4.25%
Cc1ccc(CCNC(=O)Cn2c(-c3cccs3)cc3cc(F)ccc32)cc1	-3.65%
Cc1ccccc1OCCC(=O)OCC(=O)NC(C)c1ccccc1 (configuration not stated)	-0.3%
CCc1ccc(S(=O)(=O)c2nnn3c2nc(N2CCN(CC)CC2)c2sccc23)cc1	1.1%
CCCCS(=O)(=O)c1oc(-c2cccs2)nc1S(=O)(=O)c1ccccc1	-0.2%
COc1ccc(OCCCn2c(C3CC(=O)N(c4ccc(F)cc4)C3)nc3ccccc32)cc1 (configuration not stated)	-2%
O=[S+]([O-])(c1ccc2c(c1)OCCO2)N1CCN([S+](=O)([O-])c2c(Cl)cc(Cl)cc2Br)CC1	-3.2%
COc1ccc(CCNS(=O)(=O)c2cc(-c3cc(C)no3)ccc2C)cc1OC	-4.9%
N#CN1CCC(NC(=O)c2ccc(F)cc2)CC1	-0.05%
CCc1ccccc1NC(=O)CSc1nnc(-c2ccccc2)c(-c2ccccc2)n1	1%
Cc1cccc(C)c1-n1ncc(C(=O)NCCCN2CCCCC2)c1C1CCN(C(=O)OC(C)(C)C)CC1	31.8% (active)
O=C(COc1ccccc1)NCc1ccc2c(c1)CCN2C(=O)c1ccc(F)cc1	-2.1%
O=C(CC1N=C2c3ccccc3N=C(SCc3ccc(F)cc3)N2C1=O)NCc1cccs1 (configuration not stated)	-0.25%
Cc1cc(NS(=O)(=O)c2ccc3oc(=O)c4ncn(C)c4c3c2)ccc1Br	-5.95%
Cc1ccc(C(=O)NC2CCN(C#N)CC2)cc1	-6.15%
CN=C1S/C(=C\c2ccc(Sc3ccc(Cl)cc3)o2)C(=O)N1C	5.08%
CC(C)c1ccc(C2CC(=O)N3CN(C4CCCCC4)CSC3=C2C#N)cc1 (configuration not stated)	9.05%
O=C(CCCn1c(=O)c2cccn2c2cccnc21)NCc1ccc(F)cc1	-4.5%
CCCC(=O)Nc1cc(C(=O)NCc2ccc(OC)cc2)ccc1S(=O)(=O)c1ccc(Cl)cc1	-6.15%
CC(C)NC(=O)NC(=O)CSc1nnc(-c2ccccc2F)n1N	35% (active)
Cc1ccc(CNC(=O)Cn2c(=O)ccc3cc(S(=O)(=O)N4CCCC4)ccc32)cc1	-0.25%
CCOc1ccc(N(Cc2ccccc2)C(=O)c2nc(S(C)(=O)=O)ncc2Cl)cc1	-0.05%
CCCS(=O)(=O)c1ncc(Cl)c(C(=O)Nc2scc(-c3ccccc3)c2C(=O)OCC)n1	-3.7%
